In ChEMBL document CHEMBL3988442, “University of Dundee, Small-Polar-MMV Screening Library” (2021) one finds Percent Effect data, which are given here for ten compounds.

For some assays here: Potency and affinity values are given separately.

What all share (set-up): scale not given: direction of the effect not stated beside the values
Assay [1] addresses Protein translocase subunit SecA (Escherichia coli (strain K12)) (UniProt P10408). Briefly: Assay to Identify E. coli SecA ATPase Inhibitors. The format is functional. Particulars: 30 µM.
For assay [2], the target named is T1, Ubiquitin-activating enzyme e1, putative (Leishmania donovani (strain BPK282A1)) (UniProt E9BSI1).
T1 sequence (whole entry): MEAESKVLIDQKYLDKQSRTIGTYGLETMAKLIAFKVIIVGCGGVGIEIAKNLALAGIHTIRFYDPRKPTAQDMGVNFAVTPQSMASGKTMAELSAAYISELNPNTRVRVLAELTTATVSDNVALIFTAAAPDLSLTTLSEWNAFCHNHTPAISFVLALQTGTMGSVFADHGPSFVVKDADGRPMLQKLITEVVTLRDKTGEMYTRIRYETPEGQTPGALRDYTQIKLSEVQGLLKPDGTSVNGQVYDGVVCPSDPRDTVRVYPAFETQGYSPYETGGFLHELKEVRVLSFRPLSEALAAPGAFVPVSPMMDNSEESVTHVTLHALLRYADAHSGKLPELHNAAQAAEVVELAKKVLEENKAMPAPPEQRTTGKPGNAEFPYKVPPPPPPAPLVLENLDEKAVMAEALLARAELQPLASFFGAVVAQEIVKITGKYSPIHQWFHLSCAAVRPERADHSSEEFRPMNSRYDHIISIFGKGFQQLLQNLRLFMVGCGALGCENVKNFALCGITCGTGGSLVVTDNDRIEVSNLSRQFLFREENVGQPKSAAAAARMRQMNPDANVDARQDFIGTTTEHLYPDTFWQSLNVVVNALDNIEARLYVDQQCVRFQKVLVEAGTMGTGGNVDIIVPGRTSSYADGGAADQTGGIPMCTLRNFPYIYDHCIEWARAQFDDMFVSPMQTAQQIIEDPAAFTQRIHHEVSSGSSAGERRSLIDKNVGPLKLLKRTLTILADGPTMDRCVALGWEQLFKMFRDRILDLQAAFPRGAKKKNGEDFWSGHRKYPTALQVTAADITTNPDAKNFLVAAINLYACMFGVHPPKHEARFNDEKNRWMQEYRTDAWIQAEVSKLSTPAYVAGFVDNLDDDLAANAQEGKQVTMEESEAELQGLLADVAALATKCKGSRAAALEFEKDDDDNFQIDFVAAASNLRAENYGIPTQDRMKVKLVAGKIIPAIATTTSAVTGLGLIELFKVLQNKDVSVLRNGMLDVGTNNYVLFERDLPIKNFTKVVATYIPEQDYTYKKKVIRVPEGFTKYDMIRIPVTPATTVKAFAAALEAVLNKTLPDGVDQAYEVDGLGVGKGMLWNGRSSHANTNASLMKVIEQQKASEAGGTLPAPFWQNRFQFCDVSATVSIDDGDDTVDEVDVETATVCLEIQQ
Briefly: Leishmania donovani Ubiquitin Activating Enzyme (LdE1). The format is functional. The settings on record: 30 µM.

In assay [3] the target is AMP-activated protein kinase, AMPK (Homo sapiens) (UniProt P54646+O43741+P54619+Q9UGJ0+Q9Y478+Q13131+Q9UGI9). Briefly: AMP-dependent Kinase enzyme assay. An in vitro enzyme assay that detects ADP turnover that is directly proportional to AMPK activity. This uses naive AMPK that is activated during the assay with MK-8722. The format is functional. The settings on record: 30 µM.

Assay [4] concerns the target Sialic acid-binding Ig-like lectin 9 (Homo sapiens) (UniProt Q9Y336). Briefly: Hs-Siglec9 ALPHAscreen SOP 20170721. Particulars: 10 µM.
The subject of a further assay is Trypanosoma cruzi. The assay is described as follows: Trypanosoma cruzi phosphomannomutase and mannose-1-phosphate guanylyltransferase assay. The assay is classed as functional. Particulars: 10 µM.
Assay [5] deals with T2, Arginase-2, mitochondrial (Homo sapiens) (UniProt P78540).
T2 sequence (whole entry): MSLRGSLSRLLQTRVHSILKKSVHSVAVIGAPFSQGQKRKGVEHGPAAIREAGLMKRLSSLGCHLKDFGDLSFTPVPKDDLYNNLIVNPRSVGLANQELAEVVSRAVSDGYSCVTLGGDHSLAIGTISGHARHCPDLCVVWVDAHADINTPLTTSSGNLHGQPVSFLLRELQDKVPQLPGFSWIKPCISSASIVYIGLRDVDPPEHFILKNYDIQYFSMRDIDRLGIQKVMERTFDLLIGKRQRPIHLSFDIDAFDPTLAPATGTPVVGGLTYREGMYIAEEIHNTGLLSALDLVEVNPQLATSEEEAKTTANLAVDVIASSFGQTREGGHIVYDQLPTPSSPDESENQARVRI
The assay is described as follows: in vitro enzyme assay to detect the production of urea directly proportional to the activity of Arginase II. Note: in the data most compounds retested in dose-response had high values. The format is functional. The settings on record: 33.3 µM.

The target of assay [6] is T3, Proteasome subunit beta (Trypanosoma cruzi) (UniProt O96673).
T3 sequence (whole entry): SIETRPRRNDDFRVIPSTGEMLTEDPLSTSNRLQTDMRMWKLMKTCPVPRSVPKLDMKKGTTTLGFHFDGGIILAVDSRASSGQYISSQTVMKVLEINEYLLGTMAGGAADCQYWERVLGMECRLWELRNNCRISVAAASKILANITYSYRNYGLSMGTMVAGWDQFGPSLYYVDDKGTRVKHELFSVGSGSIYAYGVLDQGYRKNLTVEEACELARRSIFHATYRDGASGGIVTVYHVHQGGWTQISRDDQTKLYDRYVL
The assay is described as follows: Trypanosoma cruzi proteasome chymotrypsin-like activity (TcProtChymo) assay. Note: in the data most compounds retested in dose-response had high values. The format is functional. Particulars: 9.37 µM.

The species entered for another assay is Homo sapiens. Briefly: To identify inhibition of the IFN signalling (Jak-Stat) pathway via expression of an eGFP reporter gene under the control of an IFN-stimulated response element (ISRE) containing MxA promoter. The format is functional. The settings on record: 30 µM.
In assay [7] the target is T4, Tyrosyl-tRNA synthetase, putative (Trypanosoma cruzi (strain CL Brener)) (UniProt Q4DSP6).
T4 sequence (whole entry): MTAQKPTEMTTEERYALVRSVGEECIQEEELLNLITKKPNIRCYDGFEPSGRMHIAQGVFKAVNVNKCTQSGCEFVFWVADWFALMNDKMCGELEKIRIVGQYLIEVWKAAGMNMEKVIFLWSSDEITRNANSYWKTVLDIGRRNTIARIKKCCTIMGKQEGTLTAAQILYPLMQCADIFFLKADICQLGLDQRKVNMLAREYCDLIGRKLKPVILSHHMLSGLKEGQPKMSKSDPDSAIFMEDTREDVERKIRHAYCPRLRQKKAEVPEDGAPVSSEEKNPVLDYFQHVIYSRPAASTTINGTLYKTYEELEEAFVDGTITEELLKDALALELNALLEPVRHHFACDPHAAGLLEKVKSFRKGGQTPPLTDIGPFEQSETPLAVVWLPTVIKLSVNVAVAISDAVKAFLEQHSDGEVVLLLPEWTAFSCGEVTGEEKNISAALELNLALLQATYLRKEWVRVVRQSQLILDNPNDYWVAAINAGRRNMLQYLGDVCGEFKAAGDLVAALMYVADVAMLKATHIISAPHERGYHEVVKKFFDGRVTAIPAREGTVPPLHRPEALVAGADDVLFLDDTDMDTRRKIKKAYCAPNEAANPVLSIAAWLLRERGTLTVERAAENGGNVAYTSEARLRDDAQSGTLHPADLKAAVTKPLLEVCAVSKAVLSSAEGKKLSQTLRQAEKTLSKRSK
The assay is described as follows: Trypanosoma cruzi tyrosyl tRNA synthetase (TcYRS) _High Tyrosine SOP. Note: in the data most compounds retested in dose-response had high values. Particulars: 30 µM. The assay is classed as functional.

The target of assay [8] is T4, Tyrosyl-tRNA synthetase, putative (Trypanosoma cruzi (strain CL Brener)). The assay is described as follows: Trypanosoma cruzi tyrosyl tRNA synthetase (TcYRS) SOP. The format is functional. Particulars: 30 µM.
Assay [9] addresses Chromo domain-containing protein 1 (Saccharomyces cerevisiae (strain ATCC 204508 / S288c) (Baker's yeast)) (UniProt P32657). The assay is described as follows: ScCHD-1 Enzyme Inhibition Assay. Note: in the data most compounds retested in dose-response had high values. Particulars: 30 µM. The format is functional.

Protein translocase subunit SecA (Escherichia coli (strain K12)), sequence (P10408 whole entry): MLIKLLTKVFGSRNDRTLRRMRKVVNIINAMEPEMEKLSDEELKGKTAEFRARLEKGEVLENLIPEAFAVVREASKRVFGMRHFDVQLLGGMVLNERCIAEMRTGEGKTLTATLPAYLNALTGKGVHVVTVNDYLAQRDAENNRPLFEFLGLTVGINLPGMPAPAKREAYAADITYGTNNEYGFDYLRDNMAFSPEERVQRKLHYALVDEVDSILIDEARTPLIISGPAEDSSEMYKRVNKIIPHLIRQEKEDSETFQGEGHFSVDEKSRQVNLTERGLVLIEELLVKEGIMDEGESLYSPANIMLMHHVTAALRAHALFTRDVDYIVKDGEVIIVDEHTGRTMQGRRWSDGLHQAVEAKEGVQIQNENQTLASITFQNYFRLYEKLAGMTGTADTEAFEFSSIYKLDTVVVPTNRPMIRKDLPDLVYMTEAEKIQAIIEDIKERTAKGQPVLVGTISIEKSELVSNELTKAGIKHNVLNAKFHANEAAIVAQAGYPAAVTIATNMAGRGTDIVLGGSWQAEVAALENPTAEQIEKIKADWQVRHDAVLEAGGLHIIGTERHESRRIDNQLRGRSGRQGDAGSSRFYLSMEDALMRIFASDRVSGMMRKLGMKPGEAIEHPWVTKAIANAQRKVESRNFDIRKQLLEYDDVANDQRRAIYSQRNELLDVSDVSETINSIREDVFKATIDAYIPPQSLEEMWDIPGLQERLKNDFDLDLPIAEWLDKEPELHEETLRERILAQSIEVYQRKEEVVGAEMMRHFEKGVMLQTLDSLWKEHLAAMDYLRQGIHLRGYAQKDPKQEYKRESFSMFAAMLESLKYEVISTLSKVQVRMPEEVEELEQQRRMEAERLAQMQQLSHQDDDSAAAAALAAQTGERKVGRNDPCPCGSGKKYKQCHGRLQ
Sialic acid-binding Ig-like lectin 9 (Homo sapiens), sequence (Q9Y336 whole entry): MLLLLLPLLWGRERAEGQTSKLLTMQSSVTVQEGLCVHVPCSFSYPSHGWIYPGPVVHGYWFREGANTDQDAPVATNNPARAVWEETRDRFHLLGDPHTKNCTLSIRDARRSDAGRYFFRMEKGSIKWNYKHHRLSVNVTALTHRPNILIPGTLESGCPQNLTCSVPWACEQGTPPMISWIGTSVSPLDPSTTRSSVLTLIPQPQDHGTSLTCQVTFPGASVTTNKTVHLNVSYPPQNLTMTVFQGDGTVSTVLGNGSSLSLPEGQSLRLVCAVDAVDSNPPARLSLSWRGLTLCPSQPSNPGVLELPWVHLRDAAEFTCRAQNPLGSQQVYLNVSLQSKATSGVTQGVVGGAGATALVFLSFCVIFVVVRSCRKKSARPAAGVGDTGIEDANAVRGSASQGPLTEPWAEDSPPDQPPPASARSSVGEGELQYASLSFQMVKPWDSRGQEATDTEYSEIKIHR
Chromo domain-containing protein 1 (Saccharomyces cerevisiae (strain ATCC 204508 / S288c) (Baker's yeast)), sequence (P32657 whole entry, the tested form may be a part): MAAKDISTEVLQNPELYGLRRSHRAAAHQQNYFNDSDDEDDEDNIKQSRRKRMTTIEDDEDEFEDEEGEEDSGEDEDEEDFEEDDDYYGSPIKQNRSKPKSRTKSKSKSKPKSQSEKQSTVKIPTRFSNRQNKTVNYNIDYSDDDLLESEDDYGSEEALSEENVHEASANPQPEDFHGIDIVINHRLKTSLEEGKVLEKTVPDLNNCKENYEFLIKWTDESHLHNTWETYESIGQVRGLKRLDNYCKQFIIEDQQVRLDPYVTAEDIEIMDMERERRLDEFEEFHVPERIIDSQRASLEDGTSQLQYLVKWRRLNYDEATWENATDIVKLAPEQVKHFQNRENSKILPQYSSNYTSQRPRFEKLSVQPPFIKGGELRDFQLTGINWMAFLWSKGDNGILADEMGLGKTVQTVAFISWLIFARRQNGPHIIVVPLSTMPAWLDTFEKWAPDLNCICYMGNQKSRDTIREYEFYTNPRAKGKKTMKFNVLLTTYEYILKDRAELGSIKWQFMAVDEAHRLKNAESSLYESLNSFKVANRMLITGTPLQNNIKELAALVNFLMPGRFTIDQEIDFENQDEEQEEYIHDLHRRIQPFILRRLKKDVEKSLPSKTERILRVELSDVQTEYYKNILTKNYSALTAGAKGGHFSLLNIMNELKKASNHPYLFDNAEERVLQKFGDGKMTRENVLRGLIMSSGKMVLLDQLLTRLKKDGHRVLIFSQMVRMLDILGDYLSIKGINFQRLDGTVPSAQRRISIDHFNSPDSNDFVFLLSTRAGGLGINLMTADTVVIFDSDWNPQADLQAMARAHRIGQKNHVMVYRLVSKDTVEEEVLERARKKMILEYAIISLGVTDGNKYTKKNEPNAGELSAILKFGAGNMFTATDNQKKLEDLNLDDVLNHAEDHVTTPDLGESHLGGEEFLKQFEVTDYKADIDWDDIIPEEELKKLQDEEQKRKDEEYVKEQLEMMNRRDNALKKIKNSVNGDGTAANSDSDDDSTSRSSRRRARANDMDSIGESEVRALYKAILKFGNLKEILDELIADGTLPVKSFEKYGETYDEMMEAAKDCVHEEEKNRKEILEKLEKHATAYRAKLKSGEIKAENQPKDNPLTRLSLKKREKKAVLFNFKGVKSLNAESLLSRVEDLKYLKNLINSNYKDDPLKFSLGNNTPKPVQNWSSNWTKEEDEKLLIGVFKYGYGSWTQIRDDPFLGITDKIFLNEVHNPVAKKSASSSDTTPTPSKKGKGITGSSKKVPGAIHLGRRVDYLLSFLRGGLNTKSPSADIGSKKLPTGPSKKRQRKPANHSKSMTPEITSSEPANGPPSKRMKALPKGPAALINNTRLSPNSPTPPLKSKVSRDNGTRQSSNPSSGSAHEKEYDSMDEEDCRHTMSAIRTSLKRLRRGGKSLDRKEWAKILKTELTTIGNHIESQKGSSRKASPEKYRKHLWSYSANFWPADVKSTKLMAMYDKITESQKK

`NC(=O)C1(c2cnccn2)CCCN1Cc1cc2ccccc2o1` (stereo not given): the Percent Effect in [1] was -2.52%; in assay [2], 6.76%; in [3] it was 11.2%; in [4] it was 3.94%; in the assay on Trypanosoma cruzi it was -1.78%; in assay [5] it was -2.09%. Also, the Percent Effect is 14.2% in [6]; 1.46% in the assay filed under Homo sapiens; 9.68% in assay [7]; 16.9% in [8]; -6.96% in assay [9].

Turning to `CCC1=N[C@@]2(CC[C@@H]3CN(S(=O)(=O)N(C)C)C[C@@H]32)C(=O)N1CC(C)C`, the Percent Effect in assay [1] was -1.28%; in assay [2] it was 10.4%; in assay [3], -3.92%; in assay [4], 6.82%; in the assay with Trypanosoma cruzi, -2.07%; in [5] it was 3.23%. In addition, the Percent Effect is -0.696% in assay [6]; -7.21% in the assay listed under Homo sapiens; 5.29% in [7]; 11.5% in assay [8]; -6.8% in [9].

For the compound `COc1cc(CCC(C)O)c(OC)c2c1OCO2` (stereo not given), the Percent Effect in [1] was -5.08%; in assay [2], -1.33%; in assay [3], -4.24%; in assay [4] it was -3.72%; in the assay with Trypanosoma cruzi, -4.13%; in [5] it was -6.51%. Moreover, the Percent Effect in assay [6] is 11.5%; in the assay listed under Homo sapiens it was -0.862%; in assay [7] it was -1.06%; in [8], 0%; in assay [9], -6.82%.

For the compound `CCc1nc2n(n1)CC(NCc1noc(-c3ccccc3)n1)CC2` (stereo not given), the Percent Effect in [1] is -5.91%; in [2], 5.26%; in assay [3], -5.76%; in assay [4], 10.4%; in the assay with Trypanosoma cruzi, 9.06%; in [5] it was 2.52%. Besides, the Percent Effect in assay [6] is -2.28%; in the assay listed under Homo sapiens it was -13.2%; in assay [7], 3.45%; in assay [8], 16.1%; in [9], -6.43%.

As for `NCCn1nc(C2CCN(C(=O)CC3CCCCC3)C2)c2nccnc21` (stereo not given), the Percent Effect was -2.44% in assay [1]; -10.7% in [2]; 3.88% in [3]; 8.44% in assay [4]; 1.57% in the assay on Trypanosoma cruzi; -3.5% in [5]. In addition, the Percent Effect was -10.5% in [6]; 11.9% in the assay filed under Homo sapiens; -8.51% in assay [7]; 8.97% in assay [8]; -1.74% in [9].

As for `CN1CC(C(=O)NC(C)(C)C)CC1=O` (stereo not given), the Percent Effect in [1] is -3.04%; in assay [2], -5.48%; in assay [3], -0.441%; in [4], -0.584%; in the assay with Trypanosoma cruzi, -0.595%; in [5], -3.59%. In addition, the Percent Effect in assay [6] is 3%; in the assay filed under Homo sapiens it was -7.57%; in assay [7], 2.08%; in assay [8] it was 8.64%; in [9], 6.01%.

In the case of `c1ccc(-c2cnc(CN3CCCC3Cn3cncn3)o2)cc1` (stereo not given), the Percent Effect in [1] is -2.46%; in assay [2], 5.06%; in [3] it was -0.0232%; in [4], -1.55%; in the assay with Trypanosoma cruzi, -2.93%; in assay [5] it was 2.66%. Moreover, the Percent Effect in assay [6] was -0.737%; in the assay filed under Homo sapiens, 10.6%; in assay [7], 7.39%; in assay [8], 13.9%; in [9] it was -8.4%.

For the compound `O=C(NCCOc1ccc(F)c(F)c1)NCc1ccncc1`, the Percent Effect in [1] was -1.97%; in [2], 5.41%; in [3], 0.439%; in assay [4] it was -1.88%; with Trypanosoma cruzi, -2.32%; in assay [5], -2.86%. Also, the Percent Effect in assay [6] is 11.2%; in the assay listed under Homo sapiens, 14.5%; in [7], -0.529%; in [8], 4.88%; in assay [9], -2.73%.

In the case of `c1coc(-c2noc(CN3CCC(c4ccn[nH]4)CC3)n2)c1`, the Percent Effect in [1] is -1.24%; in [2], 5.41%; in assay [3], -3.37%; in [4], 31.9%; in the assay with Trypanosoma cruzi, 5.02%; in [5] it was 0%. The Percent Effect was 16.4% in assay [6]; 3.15% in the assay listed under Homo sapiens; -1.59% in assay [7]; 7.32% in assay [8]; -4.25% in [9].

In the case of `O=C(C1CC(=O)N(C2CCCC2)C1)N1CCN(CCn2cccc2)CC1` (stereo not given), the Percent Effect in assay [1] was -3.53%; in [2] it was 13.3%; in assay [3], -5.45%; in assay [4] it was 19.8%; with Trypanosoma cruzi, 2.82%; in [5], 13.5%. Besides, the Percent Effect in assay [6] is 16.9%; in the assay filed under Homo sapiens, 23%; in [7] it was 3.83%; in assay [8], 13.6%; in assay [9], -7.64%.
